# PubChem BioAssay
# Calls of active or inactive are those of the source.
# Experiments:
# [1] = binders of probe aFSTL3 on microarray, primary screen, stem cell growth factor project, biochemical, small-molecule microarray, fluorescence 635/667 (AID 1064); conditions: higher = more signal;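 also: measures binding of the biotinylated anti-FSTL3 antibody to printed compounds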
# [2] = binders from COS7 lysate, DM2A8 probe, primary screen, torsin A project, cell lysate, small-molecule microarray, fluorescence 635/667 (AID 1065); conditions: higher = more signal, COS7 lysate expressing mutant human TOR1A
# [3] = binders of probe aFGF2 on microarray, primary screen, stem cell growth factor project, biochemical, small-molecule microarray, fluorescence 635/667 (AID 1067); conditions: higher = more signal;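 also: measures binding of biotinylated aFGF2 protein to printed compounds on slides; z-score merges feature fluorescence and signal-to-noise across triplicate slides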
# [4] = binders of probe aFGF10 on microarray, primary screen, stem cell growth factor project, biochemical, small-molecule microarray, fluorescence 635/667 (AID 1071); conditions: higher = more signal;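 also: score merges 667 nm spot intensity and signal to noise from triplicate slides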
# [5] = target: Neurogenic locus notch homolog protein 2 (Homo sapiens) (UniProt Q04721); test: Notch2 binders on small-molecule microarrays, primary screen, biochemical, small-molecule microarray, 635 nm fluorescence, stem cell growth factors (AID 1073); conditions: Notch2 binding, higher = more signal
# [6] = target: Pro-neuregulin-1, membrane-bound isoform (Homo sapiens) (UniProt Q02297); test: NRG1 binders on small-molecule microarrays, primary screen, psychiatric disease protein project, biochemical, small-molecule microarray, fluorescence 635/667 (AID 1075); conditions: NRG1 binding, 635 nm fluorescence, higher = more signal;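 also: score combines 667 nm spot fluorescence with signal to noise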
# [7] = tested on: Neuregulin-1 EGF-like domain; test: binders of neuregulin-1 EGF-like domain, primary screen, biochemical, small-molecule microarray, 635 nm fluorescence (AID 1081); conditions: small-molecule microarray binding, higher = more signal;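 also: binding of the protein to compounds printed on small-molecule microarray slides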
# [8] = FRG1 promoter luciferase signal modulators, primary screen, FRG1 inhibition for FSHD, cell-based, C2C12 myotubes, firefly/Renilla luciferase, luminescence (AID 1084); conditions: higher = more signal, called active from +8 up or from −8 down
# [9] = binders of probe aFST on microarray, primary screen, stem cell growth factor project, biochemical, small-molecule microarray, fluorescence 635/667 (AID 1086); conditions: higher = more signal;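 also: score merges 667 nm fluorescence with signal-to-noise of each printed compound spot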
# [10] = binders of probe aHhip on microarray, primary screen, stem cell growth factor project, biochemical, small-molecule microarray, fluorescence 635/667 (AID 1087); conditions: higher = more signal;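 also: score merges spot fluorescence at 667nm with spot signal to noise ratio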
# [11] = tested on: PRMT1 (protein arginine N-methyltransferase 1); test: PRMT1 binders on small-molecule microarrays, primary screen, biochemical, small-molecule microarray, 635 nm fluorescence (AID 1088); conditions: small-molecule microarray binding, higher = more signal;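 also: binding of Prmt1 protein to compounds spotted on small-molecule microarray slides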
# [12] = yeast growth modulation, basal conditions, primary screen, YJM789 clinical isolate, OD600, 24 h (AID 1089);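 also: growth of clinical yeast isolate S. cerevisiae YJM 789 seeded 1000 cells per well; test concentration not given here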; conditions: S. cerevisiae YJM789 growth, higher = more signal, called active from +8 up or from −8 down
# [13] = fission yeast growth modulation, primary screen, strain 972, OD600, 24 h, no modulator (AID 1090);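 also: basal condition with compound alone and no growth modifier present; test concentration not given here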; conditions: S. pombe 972 growth, higher = more signal, called active from +8 up or from −8 down
# [14] = S. cerevisiae growth modulation with rapamycin, primary screen, strain BY4716, OD600, 96 h (AID 1091); conditions: higher = more signal, called active from +8 up or from −8 down; also: test concentration not given here
# [15] = target: Torsin-1A-interacting protein 2 (Homo sapiens) (UniProt Q8NFQ8); test: LULL1 binders on small-molecule microarray, primary screen, cell lysate, human LULL1 lysate, 635/667 nm fluorescence (AID 1092); conditions: hLULL1 lysate binding, 635 nm fluorescence, higher = more signal;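 also: probe is lysate of COS7 cells overexpressing human LULL1; score merges per-feature 667 nm fluorescence with signal-to-noise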
# [16] = E. coli growth modulation, two-sided OD650, primary screen, E. coli filamentation project, strain DRC41, 24 h (AID 1093); conditions: OD650, 24 h, higher = more signal, called active from +8 up or from −8 down;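 also: MC1000 strain lacking acrAB efflux and sulA so SOS filamentation is blocked; test concentration not given here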
# [17] = small-molecule microarray binders of probe aLefty2, primary screen, biochemical, biotinylated probe, 635/667 nm fluorescence (AID 1094); conditions: higher = more signal;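 also: score merges spot fluorescence near 667 nm with spot signal-to-noise ratio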
# [18] = tested on: Noggin (protein binding on small-molecule microarray); test: Noggin binders on small-molecule microarray, primary screen, biochemical, 635/667 nm fluorescence (AID 1095); conditions: 635 nm fluorescence, higher = more signal;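 also: score merges 667 nm feature fluorescence with signal to noise over triplicate slides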
# [19] = target: Neurogenic locus notch homolog protein 3 (Homo sapiens) (UniProt Q9UM47); test: NOTCH3 binders on small-molecule microarray, primary screen, biochemical, 635/667 nm fluorescence (AID 1096); conditions: NOTCH3 binding, 635 nm fluorescence, higher = more signal
# [20] = small-molecule microarray binders of probe aEGFR, primary screen, biochemical, biotinylated probe, 635/667 nm fluorescence (AID 1097); conditions: higher = more signal;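 also: probe is a biotinylated anti-EGFR antibody binding compounds printed on slides; score combines fluorescence near 667 nm and signal to noise of each spot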
# Torsin-1A-interacting protein 2 (Homo sapiens), sequence (Q8NFQ8 whole entry, looked up): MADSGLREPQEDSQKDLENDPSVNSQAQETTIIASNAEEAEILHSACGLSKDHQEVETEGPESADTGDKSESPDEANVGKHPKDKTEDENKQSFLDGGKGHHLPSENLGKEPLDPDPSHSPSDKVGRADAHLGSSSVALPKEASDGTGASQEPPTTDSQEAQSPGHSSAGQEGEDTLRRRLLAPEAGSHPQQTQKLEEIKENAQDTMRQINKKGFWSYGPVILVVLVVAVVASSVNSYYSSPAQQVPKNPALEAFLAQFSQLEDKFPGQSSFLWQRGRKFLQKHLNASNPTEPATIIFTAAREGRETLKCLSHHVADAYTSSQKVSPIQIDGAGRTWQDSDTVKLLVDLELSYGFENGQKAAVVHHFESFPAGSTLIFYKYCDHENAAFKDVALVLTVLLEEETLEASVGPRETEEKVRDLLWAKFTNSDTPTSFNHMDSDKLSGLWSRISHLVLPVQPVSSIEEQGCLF
# Pro-neuregulin-1, membrane-bound isoform (Homo sapiens), sequence (Q02297 whole entry, looked up, the tested form may be a part, canonical isoform): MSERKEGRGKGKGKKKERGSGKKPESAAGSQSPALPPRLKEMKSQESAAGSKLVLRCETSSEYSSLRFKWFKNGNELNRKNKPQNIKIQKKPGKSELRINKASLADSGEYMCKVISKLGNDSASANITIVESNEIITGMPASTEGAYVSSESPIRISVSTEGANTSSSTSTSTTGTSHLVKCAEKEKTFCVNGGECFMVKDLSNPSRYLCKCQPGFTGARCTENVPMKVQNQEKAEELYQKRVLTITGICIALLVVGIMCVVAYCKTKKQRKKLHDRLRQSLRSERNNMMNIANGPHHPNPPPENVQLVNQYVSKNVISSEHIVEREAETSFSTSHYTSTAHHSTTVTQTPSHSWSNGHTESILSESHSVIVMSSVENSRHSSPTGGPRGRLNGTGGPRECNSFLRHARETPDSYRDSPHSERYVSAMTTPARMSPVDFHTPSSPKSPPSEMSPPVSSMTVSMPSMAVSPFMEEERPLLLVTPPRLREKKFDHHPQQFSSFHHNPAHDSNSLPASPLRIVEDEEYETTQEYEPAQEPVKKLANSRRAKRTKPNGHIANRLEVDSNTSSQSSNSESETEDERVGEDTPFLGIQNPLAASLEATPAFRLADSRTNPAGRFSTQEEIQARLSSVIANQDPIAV
# Neurogenic locus notch homolog protein 2 (Homo sapiens), sequence (Q04721 whole entry, looked up, canonical isoform): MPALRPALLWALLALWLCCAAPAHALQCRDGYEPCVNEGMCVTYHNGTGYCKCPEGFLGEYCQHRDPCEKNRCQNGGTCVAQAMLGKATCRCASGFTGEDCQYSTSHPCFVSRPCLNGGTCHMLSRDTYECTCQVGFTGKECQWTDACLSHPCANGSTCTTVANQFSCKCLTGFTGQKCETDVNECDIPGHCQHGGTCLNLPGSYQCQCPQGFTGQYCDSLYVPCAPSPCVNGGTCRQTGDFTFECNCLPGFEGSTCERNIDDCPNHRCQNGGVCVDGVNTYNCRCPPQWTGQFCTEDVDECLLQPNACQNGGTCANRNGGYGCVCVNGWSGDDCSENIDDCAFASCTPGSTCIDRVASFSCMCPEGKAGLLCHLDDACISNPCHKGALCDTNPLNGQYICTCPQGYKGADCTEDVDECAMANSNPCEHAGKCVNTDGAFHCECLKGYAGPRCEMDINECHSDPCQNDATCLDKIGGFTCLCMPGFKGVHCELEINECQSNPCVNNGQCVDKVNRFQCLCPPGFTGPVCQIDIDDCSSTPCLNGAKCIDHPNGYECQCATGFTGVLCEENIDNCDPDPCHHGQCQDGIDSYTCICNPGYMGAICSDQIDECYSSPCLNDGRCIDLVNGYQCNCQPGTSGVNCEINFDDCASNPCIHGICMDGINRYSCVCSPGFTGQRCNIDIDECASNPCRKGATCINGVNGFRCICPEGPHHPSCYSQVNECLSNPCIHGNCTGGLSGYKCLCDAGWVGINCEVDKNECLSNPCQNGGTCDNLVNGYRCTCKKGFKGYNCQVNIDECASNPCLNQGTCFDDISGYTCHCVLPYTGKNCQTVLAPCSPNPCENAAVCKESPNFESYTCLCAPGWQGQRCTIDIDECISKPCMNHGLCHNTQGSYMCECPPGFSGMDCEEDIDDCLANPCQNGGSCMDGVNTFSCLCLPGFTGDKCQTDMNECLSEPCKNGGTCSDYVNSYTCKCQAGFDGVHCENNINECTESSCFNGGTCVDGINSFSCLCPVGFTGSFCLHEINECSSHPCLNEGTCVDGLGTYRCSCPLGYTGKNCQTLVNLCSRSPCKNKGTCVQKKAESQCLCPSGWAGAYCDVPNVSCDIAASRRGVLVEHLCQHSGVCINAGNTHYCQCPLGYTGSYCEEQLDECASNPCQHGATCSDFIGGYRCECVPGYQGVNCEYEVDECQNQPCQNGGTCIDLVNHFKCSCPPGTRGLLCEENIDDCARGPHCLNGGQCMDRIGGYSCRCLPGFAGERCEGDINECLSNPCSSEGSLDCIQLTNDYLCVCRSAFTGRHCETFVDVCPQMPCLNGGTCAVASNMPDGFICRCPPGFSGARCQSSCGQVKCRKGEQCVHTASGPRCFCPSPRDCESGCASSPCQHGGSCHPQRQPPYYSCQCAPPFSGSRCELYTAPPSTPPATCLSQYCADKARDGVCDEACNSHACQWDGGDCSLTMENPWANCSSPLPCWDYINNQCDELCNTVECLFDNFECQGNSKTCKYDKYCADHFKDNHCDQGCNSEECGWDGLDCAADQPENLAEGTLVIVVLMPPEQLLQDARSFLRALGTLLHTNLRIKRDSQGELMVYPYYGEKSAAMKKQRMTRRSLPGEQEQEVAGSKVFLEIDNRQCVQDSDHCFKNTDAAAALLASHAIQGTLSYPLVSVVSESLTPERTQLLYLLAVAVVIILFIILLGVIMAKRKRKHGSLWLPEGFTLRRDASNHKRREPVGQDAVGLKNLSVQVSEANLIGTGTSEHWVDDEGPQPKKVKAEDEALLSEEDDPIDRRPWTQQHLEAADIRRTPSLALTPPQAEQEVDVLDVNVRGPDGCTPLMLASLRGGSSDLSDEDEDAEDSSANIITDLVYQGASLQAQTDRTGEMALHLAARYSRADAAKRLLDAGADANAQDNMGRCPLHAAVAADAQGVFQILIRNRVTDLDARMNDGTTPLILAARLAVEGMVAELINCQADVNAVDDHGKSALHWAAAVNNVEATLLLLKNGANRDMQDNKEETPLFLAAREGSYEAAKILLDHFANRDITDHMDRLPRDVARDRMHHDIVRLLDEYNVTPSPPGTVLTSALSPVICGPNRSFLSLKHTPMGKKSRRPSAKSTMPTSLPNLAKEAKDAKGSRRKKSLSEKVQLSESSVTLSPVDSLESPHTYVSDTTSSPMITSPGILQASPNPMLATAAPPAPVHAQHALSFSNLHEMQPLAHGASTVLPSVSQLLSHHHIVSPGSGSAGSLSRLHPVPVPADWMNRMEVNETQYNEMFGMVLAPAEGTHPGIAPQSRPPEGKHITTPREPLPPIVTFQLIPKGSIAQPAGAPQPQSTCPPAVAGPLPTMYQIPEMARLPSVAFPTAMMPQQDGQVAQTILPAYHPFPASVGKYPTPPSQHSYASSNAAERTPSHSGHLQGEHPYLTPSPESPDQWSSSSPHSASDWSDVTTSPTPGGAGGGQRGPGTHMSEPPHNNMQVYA
SMILES,composite z-score [1],composite z-score [2],composite z-score [3],composite z-score [4],composite z-score [5],composite z-score [6],composite z-score [7],z-score [8],composite z-score [9],composite z-score [10],composite z-score [11],z-score [12],z-score [13],z-score [14],composite z-score [15],z-score [16],composite z-score [17],composite z-score [18],composite z-score [19],composite z-score [20]
COC(=O)[C@]1(CCS(=O)(=O)c2ccccc2)N=C(c2ccc(OCCCO)cc2)O[C@@H]1c1ccccc1CN=[N+]=[N-],0.0312,0.419,0.0794,0.169,1.12,0.959,1.35,-1.96 (inactive),0.284,-0.346,1.54,1.6 (inactive),1.13 (inactive),37 (active),3.09,-0.33 (inactive),0.0956,0.839,0.941,-0.0972
CC1CC/C=C\[C@H]2OC34C=CCN(c5ccc6ccccc6c5)C(=O)[C@H]3N(C(CO)C(C)C)C(=O)[C@@H]4C2C(=O)O1 (stereo not given in full),-0.729,-0.0684,-0.0598,-0.0104,-0.477,1.93,1.43,0.718 (inactive),-0.25,-0.132,0.445,-1.03 (inactive),-1.55 (inactive),-0.797 (inactive),1.76,-0.578 (inactive),-0.0313,-0.0033,0.135,-0.126
CC=CC(O)C1C=CC2C(=O)N(C)C(=O)C2N1Nc1ccc([N+](=O)[O-])cc1[N+](=O)[O-] (stereo not given),0.028,-0.183,-0.185,-0.0156,-0.346,1.2,1.29,0.639 (inactive),-0.441,0.312,0.0758,0.837 (inactive),0.325 (inactive),1.67 (inactive),3.57,-1.06 (inactive),-0.0478,-0.448,-0.44,-0.342
CCOC(=O)C[C@H]1[C@H](OC(=O)c2ccc(-c3ccccc3)cc2)[C@@H](NC(=O)C2CCCCC2)c2cc(OCCCO)ccc2N1C(=O)c1ccccc1,-0.539,0.338,-0.0344,0.303,0.425,0.397,0.337,-0.298 (inactive),0.345,0.103,0.5,0.285 (inactive),0.881 (inactive),1.29 (inactive),1.44,-0.964 (inactive),-0.13,0.714,0.855,-0.113
COc1ccc([Si](C)(C)[C@H]2[C@H](CC(=O)N3Cc4ccccc4C[C@H]3CO)O[C@@]3(C(=O)N(Cc4cccc(N5CCCCC5=O)c4)c4ccccc43)[C@@H]2C)cc1,0.0111,0.576,0.085,0.36,0.246,0.175,1.2,-2.09 (inactive),0.342,0.0274,1.29,-2.19 (inactive),0.522 (inactive),0.925 (inactive),1.79,-0.0352 (inactive),0.02,1.02,1.09,-0.0471
